TSHR antagonist: Antagonists of the Thyroid Stimulating Hormone Receptor: HTS campaign | 330,000 compounds, 0.2% hits | AID 504810, 2011 | TSHR-expressing cells, TSH-stimulated cAMP HTRF, 2 h; hits give low values | Thyrotropin receptor (Homo sapiens), P16473 | activity change, negative = inhibition, % at 11.5 µM;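 active = activity change below a set negative limit, meaning inhibition stronger than a set level, cut at about -70% in these data; inconclusive = activity change between two set negative limits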
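Inhibition of cAMP made by TSHR-expressing cells under TSH stimulation (4nM final, EC80; 2 h, 37 deg C) is quantified with a one-step lysis HTRF kit, anti-cAMP cryptate versus cAMP-d2.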
Gal4-VP16 FLuc: VP16 counterscreen qHTS for inhibitors of ROR gamma transcriptional activity; 310,000 compounds, 3.5% hits; Drosophila S2 Gal4-VP16 UAS-luciferase, luminescence, 20 h; Potency, µM (doses to about 53.6 µM), actives largely listed as inhibitors;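 also: Gal4-VP16 expression switched on by copper sulfate through the metallothionein promoter; nearly all actives have a fitted effect of over 50% in size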
ELG1 DNA repair: qHTS screen for small molecules that inhibit ELG1-dependent DNA repair in human embryonic kidney (HEK293T) cells expressing luciferase-tagged ELG1. HEK293T ELG1-luciferase reporter, luminescence, 16 h; DNA damage induced by 5-fluorouridine. Potency, µM (highest dose often 46.1 µM), actives largely listed as inhibitors. 330,000 compounds, 2.3% hits; also: nearly all actives have a fitted effect of over 55% in size
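Overnight (16 hr) co-exposure of 2,000 cells/well to 5-fluorouridine and compound at 37 °C preceded detection. Luciferase was quantified via ONE-Glo luminescence; loss of signal denotes inhibition.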
FBPA coupling cs: qHTS Assay for Inhibitors of Fructose-1,6-bisphosphate Aldolase from Giardia Lamblia: Coupling assay counterscreen; coupling enzyme system counterscreen, AmpLite Red fluorescence; activity change, negative = inhibition, % at 58.2 µM, hits read low; 290,000 compounds, 0.67% hits; AID 2472, 2010; in the data active = activity change below about -30%
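Final compound at 57.5 uM, incubated 10 min at RT with coupling enzyme reagent (glyceraldehyde-3-phosphate), then 20 min with substrate and AmpLite Red detection. Fluorescence read at 525/598 nm; tests interference with the coupling assay, not aldolase inhibition.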
RORgamma inh: qHTS for inhibitors of ROR gamma transcriptional activity; Drosophila S2 Gal4-RORgamma UAS-luciferase reporter, 20 h; Potency, µM (series often up to 53.6 µM), most hits filed as inhibitors; 310,000 compounds, 5.4% hits; AID 2551, 2010; also: nearly all actives have a fitted effect of over 60% in size
Target sequence (P51450 whole entry, looked up, the tested form may be a part): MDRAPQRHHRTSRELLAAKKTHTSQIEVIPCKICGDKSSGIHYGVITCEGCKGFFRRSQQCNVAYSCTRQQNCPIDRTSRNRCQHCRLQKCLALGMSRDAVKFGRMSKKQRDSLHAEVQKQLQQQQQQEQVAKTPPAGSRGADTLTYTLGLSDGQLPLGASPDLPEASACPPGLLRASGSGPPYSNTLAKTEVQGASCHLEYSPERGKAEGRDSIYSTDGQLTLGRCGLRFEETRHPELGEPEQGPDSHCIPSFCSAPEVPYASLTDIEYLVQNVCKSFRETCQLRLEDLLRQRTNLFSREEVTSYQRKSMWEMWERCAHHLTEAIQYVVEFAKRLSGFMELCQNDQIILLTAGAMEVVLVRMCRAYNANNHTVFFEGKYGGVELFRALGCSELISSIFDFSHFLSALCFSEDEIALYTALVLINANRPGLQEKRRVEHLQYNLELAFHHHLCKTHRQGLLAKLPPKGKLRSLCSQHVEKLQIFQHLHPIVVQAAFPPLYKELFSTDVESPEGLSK
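Luminescence from a UAS-regulated Photinus luciferase reporter in stably transfected Drosophila Schneider cells is measured; decreased signal marks ROR gamma inhibition. Fusion expression is induced by 700 uM copper sulfate for 20 hr.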
Hits are given with their value; . = inactive; ? = inconclusive; / = no result given; [ ] = dose if it differs, or a comment. Sampled rows, rich in hits. Any-hit rate of the full collection: about 8%. Unless noted, calls follow the shape of the dose curve; as a rule, active = well fitted curve in the direction sought with a large enough effect; inconclusive = small, poorly fitted or top-dose-only effect, or another doubt; inactive = no such curve, though single readings can be large; an effect the other way counts as inactive or inconclusive.

SMILES | TSHR antagonist | Gal4-VP16 FLuc | ELG1 DNA repair | FBPA coupling cs | RORgamma inh
COc1ccc(NC(=O)Cn2cnc3sc(C)c(S(=O)(=O)N4CCOCC4)c3c2=O)cc1Cl | . | . | . | . | .
COc1ccc(NC(=S)Nn2cnnc2)c(OC)c1 | . | . | . | / | ?
COc1ccccc1CN(Cc1cc2cc(C)ccc2[nH]c1=O)Cc1nnnn1CC1CCCO1 (stereo unspecified) | . | ? | ? | . | .
Cc1ccccc1NC(=S)NCCc1ccc(S(N)(=O)=O)cc1 | . | . | . | . | .
COc1ccc2ccccc2c1/C=N/N1C(=O)CSC1=S | . | ? | . | . | 7.94µM
Cc1ccc(NC(=S)NCc2ccco2)c(C)c1 | . | ? | . | . | 16µM
O=C(Nc1ccc(Cl)c(S(=O)(=O)N2CCOCC2)c1)c1cccs1 | . | / | 26µM | / | /
CCOc1ccccc1CNS(=O)(=O)c1cc(-c2cc(C)no2)ccc1OC | . | . | . | . | .
Cc1cccc(NC(=S)NC2CCSc3ccccc32)c1 (stereo unspecified) | . | 5.62µM | . | / | 3.55µM
O=C(CN1C(=O)NC2(CCc3ccccc32)C1=O)Nc1ccccc1Cl (stereo unspecified) | / | / | . | / | /
C/C(CC1CC2=C(CC1(C)C)C(C)(C)CCC2)=N\NC(N)=S (stereo unspecified) | . | 3.2µM | ? | . | 2µM
CCOc1ccc(C(=O)NNC(=O)CCNC(=O)c2ccc(Br)cc2)cc1OC | . | / | . | / | /
CCOC(=O)c1c(-c2ccc(C)cc2)csc1NC(=S)NC(=O)c1ccccc1 | . | 2.8µM | ? | . | 3.2µM
CCn1cc(CN2CCCC(CNC(=O)COc3ccccc3OC)C2)c(C)n1 (stereo unspecified) | . | . | . | . | .
COC(=O)[C@@H]1C[C@@]1(C)[C@@H](NC(=O)OCc1ccccc1)c1ccccc1 | / | . | / | . | ?
CC(C)CC(CC(C)C)=NNC(=O)c1ccc2c(c1)OCO2 | . | . | . | . | 12.6µM
Cc1ccc(/C=N/NC(=O)Cc2ccc(O)cc2)s1 | . | . | . | . | .
Cc1cccc(-c2nnn3c2nc(NCCc2ccc(S(N)(=O)=O)cc2)c2ccccc23)c1 | . | ? | 2.6µM | . | ?
CCN1CCN(C(=O)c2cc(COc3ccc4ncccc4c3)on2)CC1 | . | ? | ? | . | .
CCCCCCCC(=O)OC[C@H](CO)OC(=O)CCCCCCC | / | . | / | . | .
Cc1ccc(CNC(=O)c2cc3c(C)nc4ccccc4c3o2)cc1 | . | 18µM | 15µM | . | .
COc1cc(CN(C)Cc2cc(=O)n3ccsc3n2)ccc1OC(F)F | . | 15.8µM | 13µM | . | .
Cc1[nH]c(C)c(S(=O)(=O)Nc2ccc(OC(F)(F)F)cc2)c1C(=O)N1CCCCC1 | . | . | . | / | .
O=C1O/C(=C/Br)CCC1c1cccc2ccccc12 (stereo unspecified) | . | / | / | / | /
CN(Cc1ccco1)c1ccnc(-c2cccc(NS(C)(=O)=O)c2)n1 | / | ? | / | . | ?
SMILES | TSHR antagonist | Gal4-VP16 FLuc | ELG1 DNA repair | FBPA coupling cs | RORgamma inh
Cc1ccc(-n2c(C)nc3c(cnn3-c3ccc(C)c(C)c3)c2=O)cc1C | . | . | . | . | ?
Cc1ccc(Nc2nc(N/N=C\c3ccc4c(c3)OCO4)nc(N3CCOCC3)n2)cc1 | . | . | ? | . | 8.91µM
c1ccc2c(Nc3nc(-c4ccncc4)nc4ccccc34)cccc2c1 | . | . | ? | . | .
CC(=O)Nc1ccc2c(c1)OCCOCCOc1cc(NC(C)=O)ccc1OCCO2 | . | . | . | . | .
Cc1ccc(OCCC(=O)NNC(=O)c2ccc(Br)cc2)cc1 | . | / | . | / | /
c1ccc2c(-c3ccncc3)c[nH]c2c1 | . | . | 20.6µM | . | .
COc1ccc2cc3cc(C(=O)Nc4cc(OC)c(OC)c(OC)c4)oc3nc2c1 | . | . | 16µM | . | .
CCC1(C)Cc2c(sc3nc(NC)n(C)c(=O)c23)CO1 (stereo unspecified) | . | . | ? | . | .
CC(=O)c1ccc(OCC(=O)OCC(=O)Nc2sccc2C(N)=O)cc1 | . | / | ? | / | /
COc1cc(OC)c(NC(=O)Nc2cc(C)on2)cc1Cl | / | . | / | . | .
O=C1CCc2cc(S(=O)(=O)N3CCC(C(=O)NCc4ccccn4)CC3)ccc2N1 | . | ? | . | . | 13µM
O=C(CCCc1ccccc1)c1ccc2c(c1)OCCO2 | . | 2.2µM | ? | . | 1.1µM
O=C(Nc1sc2c(c1C(=O)O)CCCCC2)c1ccccc1 | . | ? | ? | -38 | ?
CCCCC(=O)NC(=S)NNC(=O)c1ccc(Cl)cc1Cl | . | . | ? | . | 11µM
O=C(CN1CCN(c2ccccc2F)CC1)Nc1ccc2c(c1)CCC2 | . | 22µM | . | . | .
C[C@H](CO)N1C[C@H](C)[C@@H](CN(C)C(=O)Nc2ccc(C(F)(F)F)cc2)Oc2c(NC(=O)C3CCCCC3)cccc2C1=O | . | / | ? | / | /
O=C1CCC(=O)N1c1ccc(-c2nc3ccccc3s2)cc1 | . | ? | ? | . | ?
CC1=C/C(=N\OS(=O)(=O)c2ccccc2)C(C(C)C)=CC1=O | -84 | 0.79µM | ? | -70 | 2.8µM
COc1ccc(/C=N/NC(=S)N[C@H]2CC3CCC2C3)cc1 (stereo partly specified) | . | 3.2µM | . | . | 0.63µM
NS(=O)(=O)c1cccc(NC(=O)COc2ccc([N+](=O)[O-])cc2)c1 | . | . | ? | . | .
CCOc1ccc(C(=O)Nc2c(C(=O)N3CCC(N4CCCCC4)CC3)oc3ccccc23)cc1 | . | . | . | / | .
COc1ccccc1/C=N/NC(=O)CCSc1ccccc1 | . | . | . | -33 | .
c1ccc(-c2nnc(-c3ccccc3)c(-c3c[nH]c4ccccc34)n2)cc1 | . | . | . | . | .
COc1ccc(-c2[nH]ncc2/C=C(\C#N)C(=O)NC2CC2)cc1 | . | . | 18µM | . | .
CC1=C(C)C(=O)C(CCCCC#CCCCC#CCO)=C(C)C1=O | . | . | . | -59 | .
CC1CC(C)CN(C(=O)c2ccc(S(=O)(=O)N3CC(C)CC(C)C3)cc2)C1 (stereo unspecified) | . | . | ? | . | .
CN(C)c1ccc(/C=N\NC(=O)c2cccc3cc[nH]c23)cc1 | . | ? | ? | . | 7.9µM
Cn1nc(C(=O)Nc2ccc(-n3cnnn3)cc2)c2ccccc2c1=O | . | / | ? | / | /
CN(C)CCCn1cnc2c(c1=N)C(c1ccccc1)c1ccc3ccccc3c1O2 (stereo unspecified) | . | ? | ? | . | 17.8µM
CCCN(CCC)S(=O)(=O)c1ccc(C(=O)Nc2cc3oc4ccccc4c3cc2OC)cc1 | . | ? | . | . | .

High-throughput results (PubChem BioAssay)
